Inconclusive results are not listed. A call without a number means that no potency is given here. Activity calls are given as the source filed them. Calls follow the shape of the dose curve; as a rule, active = well fitted inhibition curve with a large enough effect; inconclusive = small, poorly fitted or top-dose-only effect; inactive = no such curve, though single readings can be large or run the other way.
Potency is read from the fitted curve at half-maximal effect.

This assay can be described thus: Counterscreen qHTS for Identification of Calcium Integrin Binding Protein 1 (CIB1) Competitor. To be noted: series mostly up to 114 µM. The text has this:
Assay Provider: Ulhas P. Naik, PhD
Sidney Kimmel Medical College
Thomas Jefferson University, Philadelphia, PA
Primary function of platelets is to maintain hemostasis. At the site of vascular injury, platelets adhere to adhesive proteins such as collagen and von Willebrand factor. Adherent platelets are activated and generate soluble platelet agonists such as thrombin, ADP and thromboxane A2. Following exposure of circulating platelets to these agonists, results in platelet shape change, granule secretion and activation of platelet integrin alphaIIb-beta3. Ligand binding to activated integrin alphaIIb-beta3 triggers outside-in signaling, leading to platelet aggregation, stabilization of platelet plug, and clot retraction. Upon atherosclerotic plaque rupture also causes platelet plug formation, which underlies a number of cardiovascular diseases such as myocardial infraction and stroke. A number of anti-platelet drugs such as aspirin, clopidogrel, prasugrel, vorapaxar, and eptifibatide are currently available to prevent the thrombotic complications. However, these anti-platelet agents have several limitations including inherent variability in individual responses, developing resistance, and serious bleeding side effects. For these reasons they are not suitable for long-term protection. Based on the experiences with current anti-platelet drugs, it appears that the most useful therapeutic approach is to intersect the secondary responses such as integrin outside-in signaling or recruitment of platelets by TxA2 and secreted ADP. Compounds, which can largely preserve the primary hemostatic function of platelets but inhibit secondary response will be most desired therapeutic agents for treatment of cardiovascular disease.
CIB1 is a calcium integrin binding protein, which specifically interact with the alphaIIb subunit of integrin alphaIIb-beta3. Binding of CIB1 to alphaIIb regulates the outside-in signaling in platelets, which is needed for thrombus stabilization and thrombus growth. […] Therefore, we propose that discovery of a small molecule that can prevent the association of CIB1 and alphaIIb-beta3 will be a potential anti-platelet agent that can block the thrombus formation without undue effect on hemostasis.
To develop fluorescence polarization (FP) assay using fluorescently labeled alphaIIb peptide and CIB1 protein. Using FP assay characterize the binding affinity, competitive inhibition, and acceptable Z factor (0.5 to1) in order to perform the HTS to identify small molecule compound that can prevent CIB1 binding to platelet integrin alphaIIb-beta3. Active compounds were re-acquired and validated using confirmatory and counterscreens (using 100 nM scrambled peptide).
[1] Naik MU, Nigam A, Manrai P, et al. CIB1 deficiency results in impaired thrombosis: the potential role of CIB1 in outside-in signaling through integrin alpha IIb beta 3. J Thromb Haemost. 2009;7(11):1906-1914. doi:10.1111/j.1538-7836.2009.03581.
SEQUENCE No. (1, 2, 3, etc.); […] (e.g., Cells, Incubation, Reagent, etc.); VALUE and DESCRIPTION.
1; Reagent; 3 uL; Protein or buffer (4/3x)
2; Compound; 46 nL; Control inhibitor / compound library
3; Time; 15 min; Room temperature incubation
4; Reagent; 1 uL; Fluorescent labeled peptide (4x)
5; Time; 1000 rpm; Centrifuge
6; Time; 15 min; Room temperature incubation
7; Detection; Ex 480/ Em 540; ViewLux Fluorescence Read
NOTES (numbers refer to sequence above)
1; Protein Mixture: C1B1-GST (final concentrations of 1 uM). Buffer composition: 5 mM HEPES pH 7.4, 125 mM NaCl, 5 mM CaCl2, 0.01% Tween20.
2; Control Inhibitor: unlabeled peptide (final concentration range 17.4 nM to 572 uM). Compound Library final concentration range 18.3 nM to 114 uM.
3; Room temperature incubation.
4; Fluorescent Labeled Peptide: FITC-alphaIIb (final concentration of 100 nM). Sequence of Scrambled peptide: Acetyl-[…]-FITC (purity is 95.37%).
6; Room temperature incubation.
[…]
On to `CN(C)C(=S)SSC(=S)N(C)C`, for which the Potency entry was “inactive”.

Take `O=C1OC(c2ccc(O)c(S(=O)(=O)O)c2)(c2ccc(O)c(S(=O)(=O)O)c2)c2c(Br)c(Br)c(Br)c(Br)c21`: the Potency entry is “inactive”.

With `COC[C@H]1OC(=O)c2coc3c2[C@@]1(C)C1=C(C3=O)C2CCC(=O)[C@@]2(C)C[C@H]1OC(C)=O` (stereo not given in full), the Potency entry is “inactive”.

In the case of `CC(=O)[O][Hg][c]1ccccc1`, the Potency entry was “inactive”.

For the compound `Cc1ccc([N+](=O)[O-])[c]2c1[O][Hg]2`, the Potency result was “inactive”.

Regarding `O=C1C(I)=CC(=C(c2cc(I)c(O)c(I)c2)c2ccccc2C(=O)O)C=C1I`, the Potency entry is “inactive”.

As for `COc1nn(CSP(=S)(OC)OC)c(=O)s1`, the Potency result was “inactive”.

With `S=C(SSC(=S)N1CCCCC1)N1CCCCC1`, the Potency entry is “inactive”.

For the compound `N[C@@H](Cc1ccc(Oc2cc(I)c(O)c(I)c2)c(I)c1)C(=O)O`, the Potency entry was “inactive”.

For the compound `CCCCCCCCCCCCCCCC[N+](C)(C)C`, the Potency entry is “inactive”.

Regarding `C[CH2][Hg][S]c1ccccc1C(=O)O`, the Potency entry was “inactive”.

In the case of `CC1=C(O)C(=O)C=C2C1=CC=C1[C@@]2(C)CC[C@@]2(C)[C@@H]3C[C@](C)(C(=O)O)CC[C@]3(C)CC[C@]12C`, the Potency is 44.7 µM (active).

With `O=c1c(C2CC(c3ccc(-c4ccc(Br)cc4)cc3)Cc3ccccc32)c(O)sc2ccccc12` (stereo not given), the Potency result was “inactive”.

Turning to `O=c1oc2ccccc2c(O)c1C(CC(O)c1ccc(-c2ccc(Br)cc2)cc1)c1ccccc1` (stereo not given), the Potency entry is “inactive”.

Turning to `CN(C)CCc1c[nH]c2cccc(O)c12`, the Potency was 89.1 µM (active).

The values above are taken from PubChem BioAssay AID1508619 (National Center for Advancing Translational Sciences (NCATS), 2020).
